Laboratory results published in PubChem BioAssay (Tox21).
Records with an inconclusive call do not appear. The source made the active and inactive calls. Unless noted, calls follow the shape of the dose curve; as a rule, active = well fitted curve in the direction sought with a large enough effect in the repeat runs; inconclusive = weak or mixed curves; inactive = no such curve, though single readings can be large; an effect the other way counts as inactive or inconclusive.

Experiments:
[1] = qHTS assay to identify small molecule HDAC inhibitors - cell viability counter screen (AID 1259365); also: series mostly up to about 92 µM; nearly all actives have a fitted effect of over 50% in size
Summary of the method: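 After overnight seeding at 1,500 cells per well, wild-type HCT-116 cultures took up compounds in DMSO for 2hr at 37 C. Viable cell content came from luminescence with CellTiter-Glo.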

[2] = qHTS assay to identify small molecule agonists of the sonic hedgehog signaling (Shh) pathway - cell viability counter screen (AID 1259366); also: nearly all actives have a fitted effect of over 50% in size
Summary of the method: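 Same-well cytotoxicity read. Gli1-Luc reporter 3T3 cells; compounds 24hr, 37C/5% CO2; CellTiter-Fluor fluorescence.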

[3] = qHTS assay to identify small molecule antagonists of the sonic hedgehog signaling (Shh) pathway - cell viability counter screen (AID 1259367); also: nearly all actives have a fitted effect of over 55% in size
Summary of the method: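 Conditioned medium drove Shh signaling in 3T3 Gli1-Luc cells exposed to compounds at 37C and 5% CO2. Viability was determined from CellTiter-Fluor fluorescence, with reagent incubated 1 hr after 23 hr of treatment.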

[4] = qHTS assay to identify small molecule agonists of the sonic hedgehog signaling (Shh) pathway (AID 1259368; calls by dose curve;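 also: NIH/3T3-derived 3T3Gli1-Luc cells carrying a stable Gli1-driven firefly luciferase reporter; series mostly up to about 92 µM; nearly all actives have a fitted effect of over 15% in size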)
Summary of the method: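 Hedgehog pathway agonism scored by increased firefly luciferase luminescence in 3T3Gli1-Luc cells treated 24 hr at 37 C; detection used a 30 min room-temperature reagent incubation.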

[5] = qHTS assay to identify small molecule antagonists of the sonic hedgehog signaling (Shh) pathway (AID 1259369; calls by dose curve; also: nearly all actives have a fitted effect of over 45% in size)
Summary of the method: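 NIH/3T3 stable Gli1-Luc clone, 2,000 cells/well, 4hr settle; cpd + conditioned medium 24hr; Luc reagent 30min RT; luminescence.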

[6] = biological target: Estrogen receptor beta (Homo sapiens) (UniProt Q92731); test: qHTS assay to identify small molecule agonists of the estrogen receptor beta (ER-beta) signaling pathway (AID 1259377; active = well fitted activation curve with a large enough effect in the signal ratio in the repeat runs, not every such curve was filed as active; the % refers to the signal ratio)
Chain of Estrogen receptor beta (Homo sapiens) (Q92731 whole entry, looked up): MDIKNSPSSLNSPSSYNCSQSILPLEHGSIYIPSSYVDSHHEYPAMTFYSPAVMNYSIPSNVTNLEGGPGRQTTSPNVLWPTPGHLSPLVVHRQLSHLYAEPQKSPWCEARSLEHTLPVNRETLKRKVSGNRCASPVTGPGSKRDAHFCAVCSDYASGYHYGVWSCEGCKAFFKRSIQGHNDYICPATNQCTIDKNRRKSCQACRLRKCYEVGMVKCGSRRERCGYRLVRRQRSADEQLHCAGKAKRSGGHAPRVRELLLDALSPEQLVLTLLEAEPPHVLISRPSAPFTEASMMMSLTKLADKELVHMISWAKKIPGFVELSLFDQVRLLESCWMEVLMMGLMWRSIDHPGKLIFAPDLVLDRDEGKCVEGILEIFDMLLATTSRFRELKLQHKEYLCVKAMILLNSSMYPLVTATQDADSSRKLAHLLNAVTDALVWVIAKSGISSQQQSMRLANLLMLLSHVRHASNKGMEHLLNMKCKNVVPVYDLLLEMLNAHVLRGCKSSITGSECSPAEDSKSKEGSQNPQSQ
Summary of the method: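 Read-out: beta-lactamase FRET fluorescence. Cell line: ER-beta-UAS-bla HEK293T in 2% charcoal-stripped FBS. Exposure: 16 hr at 37C. Substrate step: 2 h at room temperature.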

[7] = biological target: Estrogen receptor beta (Homo sapiens) (UniProt Q92731); test: qHTS assay to identify small molecule antagonists of the estrogen receptor beta (ER-beta) signaling pathway (AID 1259378; active = well fitted inhibition curve with a large enough effect in the signal ratio in the repeat runs, not every such curve was filed as active; the % refers to the signal ratio)
Summary of the method: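 ER-beta-UAS-bla HEK293T (GripTite) cells in 2% charcoal-stripped FBS medium were preincubated 6 hr at 37C, dosed with compound, then stimulated with 1 nM E2 (final) for 16 hr; beta-lactamase reporter read by B/G FRET fluorescence after 2 hr substrate loading.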

[8] = qHTS assay to identify small molecule agonists of the androgen receptor (AR) signaling pathway in the presence of an antagonist - cell viability counter screen (AID 1259379);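 also: MDA-kb2 human breast cancer cells carrying an MMTV luciferase reporter; series mostly up to about 92 µM; nearly all actives have a fitted effect of over 25% in size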
Summary of the method: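 MDA-kb2 viability measured by CellTiter-Fluor fluorescence in the same wells as the luciferase signal; nilutamide 3.0uM final; 15-point compound titration; 16 hr at 37C.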

[9] = qHTS assay to identify small molecule agonists of the estrogen receptor beta (ER-beta) signaling pathway - cell viability counter screen (AID 1259380); also: nearly all actives have a fitted effect of over 30% in size
Summary of the method: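 Measured: luminescence from CellTiter-Glo after 30 min at room temperature, added to wells already read for the LiveBLAzer FRET reporter (2 hr substrate); ER-beta-UAS-bla HEK293T cells had 16 hr compound treatment at 37C, 5% CO2.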

[10] = qHTS assay to identify small molecule antagonists of the estrogen receptor beta (ER-beta) signaling pathway - cell viability counter screen (AID 1259382); also: series mostly up to about 92 µM; nearly all actives have a fitted effect of over 55% in size
Summary of the method: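 Readout: luminescence, CellTiter-Glo, same wells as bla assay. System: ER-beta-UAS-bla GripTite HEK293T, 2% charcoal-stripped FBS. Exposure: compounds plus 1nM 17-beta-estradiol, 16 hr, 37C.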

[11] = biological target: Estrogen receptor (Homo sapiens) (UniProt P03372); test: qHTS assay to identify small molecule agonists of the estrogen receptor alpha (ER-alpha) signaling pathway in the presence of an antagonist (AID 1259383; calls by dose curve; also: top concentration of the series differs between compounds; nearly all actives have a fitted effect of over 15% in size)
Chain of Estrogen receptor (Homo sapiens) (P03372 whole entry, looked up): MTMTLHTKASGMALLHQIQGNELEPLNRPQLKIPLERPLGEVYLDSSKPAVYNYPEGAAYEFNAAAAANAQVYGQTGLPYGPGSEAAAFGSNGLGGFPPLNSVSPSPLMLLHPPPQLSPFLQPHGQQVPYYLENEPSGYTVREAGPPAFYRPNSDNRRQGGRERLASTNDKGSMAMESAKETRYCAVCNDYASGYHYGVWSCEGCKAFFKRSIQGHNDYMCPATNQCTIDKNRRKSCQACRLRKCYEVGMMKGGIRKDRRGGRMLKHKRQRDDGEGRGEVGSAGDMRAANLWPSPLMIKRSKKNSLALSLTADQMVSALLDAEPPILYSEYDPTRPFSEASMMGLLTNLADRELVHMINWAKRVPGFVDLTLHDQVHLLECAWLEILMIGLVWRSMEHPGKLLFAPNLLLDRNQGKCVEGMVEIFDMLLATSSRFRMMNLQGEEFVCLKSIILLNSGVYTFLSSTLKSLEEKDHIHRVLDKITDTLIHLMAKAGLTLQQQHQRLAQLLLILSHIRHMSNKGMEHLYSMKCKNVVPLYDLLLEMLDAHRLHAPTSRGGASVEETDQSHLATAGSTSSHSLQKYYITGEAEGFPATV
Summary of the method: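 Quantitative HTS confirmation: compounds titrated at 15 concentrations onto estrogen-deprived VM7Luc4E2 cells carrying a four-ERE luciferase construct, with ICI-182,780 present at 10.0nM final. Signal is luminescence after 22hr exposure.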

[12] = qHTS assay to identify small molecule agonists or antagonists of the thyroid stimulating hormone receptor (TSHR) signaling pathway - wild type cell line counter screen (AID 1259384; calls by dose curve)
Summary of the method: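 Wild-type HEK293 cells were plated 18 h at 37 C/5% CO2, pin-dosed with compound plus Ro20-1724 medium, held 30 min at room temperature, then given cAMP-d2 and anti-cAMP-cryptate; fluorescence was read after 1 h. Fifteen concentrations, triplicate.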

[13] = biological target: Thyrotropin receptor (Homo sapiens) (UniProt P16473); test: qHTS assay to identify small molecule antagonists of the thyroid stimulating hormone receptor (TSHR) signaling pathway (AID 1259385; calls by dose curve; also: nearly all actives have a fitted effect of over 20% in size)
Chain of Thyrotropin receptor (Homo sapiens) (P16473 whole entry, looked up): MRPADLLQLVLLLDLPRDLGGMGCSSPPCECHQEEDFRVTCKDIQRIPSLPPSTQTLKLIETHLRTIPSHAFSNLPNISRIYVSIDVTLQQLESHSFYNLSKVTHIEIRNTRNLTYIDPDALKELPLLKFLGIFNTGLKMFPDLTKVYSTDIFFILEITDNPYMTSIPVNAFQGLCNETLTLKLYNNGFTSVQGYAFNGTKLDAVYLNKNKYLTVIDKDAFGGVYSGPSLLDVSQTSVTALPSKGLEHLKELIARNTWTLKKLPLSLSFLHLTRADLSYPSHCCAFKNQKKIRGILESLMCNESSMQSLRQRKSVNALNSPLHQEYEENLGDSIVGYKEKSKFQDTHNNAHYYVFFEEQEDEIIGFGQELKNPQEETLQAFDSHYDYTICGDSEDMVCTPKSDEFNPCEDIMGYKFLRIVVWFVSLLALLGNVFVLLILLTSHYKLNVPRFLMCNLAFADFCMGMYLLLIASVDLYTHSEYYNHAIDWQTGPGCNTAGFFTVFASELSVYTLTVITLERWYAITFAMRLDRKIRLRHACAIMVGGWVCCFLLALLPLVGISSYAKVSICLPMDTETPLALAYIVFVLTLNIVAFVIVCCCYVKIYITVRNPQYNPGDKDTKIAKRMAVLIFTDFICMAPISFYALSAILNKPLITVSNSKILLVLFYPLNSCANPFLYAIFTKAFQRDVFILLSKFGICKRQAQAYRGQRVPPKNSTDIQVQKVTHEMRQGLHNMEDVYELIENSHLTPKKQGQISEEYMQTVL
Summary of the method: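 TSHR-HEK293 cells were plated and held 18 h at 37C/5% CO2, then given compound plus Ro20-1724 and stimulated with TSH at 1.5 ng/mL final. After 30 min at room temperature, cAMP was detected with cAMP-d2/anti-cAMP-cryptate (1 h) by fluorescence.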

[14] = biological target: Progesterone receptor (Homo sapiens) (UniProt P06401); test: qHTS assay to identify small molecule agonists of the progesterone receptor (PR) signaling pathway (AID 1346784; calls by dose curve; also: nearly all actives have a fitted effect of over 30% in size)
Chain of Progesterone receptor (Homo sapiens) (P06401 whole entry, looked up): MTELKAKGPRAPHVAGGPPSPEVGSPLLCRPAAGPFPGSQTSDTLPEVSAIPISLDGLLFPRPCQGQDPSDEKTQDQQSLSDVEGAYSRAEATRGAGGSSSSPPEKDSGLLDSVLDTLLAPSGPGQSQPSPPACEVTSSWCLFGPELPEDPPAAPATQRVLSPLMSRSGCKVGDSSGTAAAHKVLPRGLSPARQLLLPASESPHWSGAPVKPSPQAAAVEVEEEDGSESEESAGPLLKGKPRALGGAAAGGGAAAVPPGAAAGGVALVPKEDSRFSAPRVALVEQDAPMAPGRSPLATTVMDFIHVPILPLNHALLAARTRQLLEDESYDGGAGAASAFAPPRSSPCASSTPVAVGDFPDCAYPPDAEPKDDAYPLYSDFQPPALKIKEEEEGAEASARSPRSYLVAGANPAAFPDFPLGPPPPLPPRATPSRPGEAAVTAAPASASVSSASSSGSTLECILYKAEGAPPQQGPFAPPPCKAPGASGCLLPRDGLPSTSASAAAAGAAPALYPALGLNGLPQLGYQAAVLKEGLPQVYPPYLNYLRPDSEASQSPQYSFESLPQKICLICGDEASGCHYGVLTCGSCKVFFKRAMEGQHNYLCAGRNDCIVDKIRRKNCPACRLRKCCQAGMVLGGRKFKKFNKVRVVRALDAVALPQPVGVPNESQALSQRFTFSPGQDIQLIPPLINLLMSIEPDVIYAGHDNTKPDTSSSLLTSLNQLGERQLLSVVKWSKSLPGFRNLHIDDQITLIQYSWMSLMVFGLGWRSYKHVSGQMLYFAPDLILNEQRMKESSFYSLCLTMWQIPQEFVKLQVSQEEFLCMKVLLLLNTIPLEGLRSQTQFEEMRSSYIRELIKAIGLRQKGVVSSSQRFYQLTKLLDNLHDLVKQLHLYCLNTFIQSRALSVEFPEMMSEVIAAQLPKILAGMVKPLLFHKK
Summary of the method: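 Compounds were tested for PR agonism in HEK 293T cells bearing a beta-lactamase gene under UAS control. Treatment lasted 16 hr at 37C; signal came from fluorescence of a FRET substrate.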

[15] = biological target: Progesterone receptor (Homo sapiens) (UniProt P06401); test: qHTS assay to identify small molecule antagonists of the progesterone receptor (PR) signaling pathway (AID 1346795; active = well fitted inhibition curve with a large enough effect in the signal ratio in the repeat runs, not every such curve was filed as active; the % refers to the signal ratio)
Summary of the method: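 In HEK293T cells bearing the PR-UAS-bla reporter, compound effects on promegestone-driven (1 nM) beta-lactamase expression are assessed after 16 hr using a fluorescent FRET substrate incubated 2 hr at room temperature.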

[16] = qHTS assay to identify small molecule antagonists of the progesterone receptor (PR) signaling pathway - cell viability counter screen (AID 1346798); also: series mostly up to about 92 µM; nearly all actives have a fitted effect of over 50% in size
Summary of the method: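 Following a 4 hr attachment, PR-UAS-bla HEK293T cells in charcoal-stripped FBS medium were exposed to compounds with R5020 for 16 hr; CellTiter-Glo was added and luminescence read after 30 min at room temperature.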

[17] = qHTS assay to identify small molecule agonists of the progesterone receptor (PR) signaling pathway - cell viability counter screen (AID 1346799; calls by dose curve; also: nearly all actives have a fitted effect of over 45% in size)
Summary of the method: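 Here, 3,000 PR-UAS-bla HEK293T cells per well were treated with compounds for 16 hr after a 6 hr preincubation at 37C and 5% CO2; cell viability is the CellTiter-Glo luminescence signal.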

[18] = qHTS assay to identify small molecule antagonists of the TGF-beta/Smad signaling pathway - cell viability counter screen (AID 1346824); also: nearly all actives have a fitted effect of over 50% in size
Summary of the method: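 SBE-bla HEK 293T cells were plated overnight at 37 C, then given compounds in DMSO plus TGF-beta1 (added as 0.25 ng/mL solution) for 5 hr. After the bla read, CellTiter-Glo was added to the same wells and luminescence read after 30 min at room temperature.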

[19] = qHTS assay to identify small molecule agonists of the estrogen receptor alpha (ER-alpha) signaling pathway in the presence of an antagonist - cell viability counter screen (AID 1259386);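 also: series mostly up to about 92 µM; cells exposed to compounds for 22 h at 37 °C before the viability read; nearly all actives have a fitted effect of over 30% in size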
Summary of the method: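 The test measures whether compounds kill ER-alpha reporter cells (VM7Luc4E2) under antagonist co-treatment (ICI-182,780, 10.0nM). Fluorescence from CellTiter-Fluor is read after a 22hr exposure.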

[20] = biological target: Androgen receptor (Homo sapiens) (UniProt P10275); test: qHTS assay to identify small molecule agonists of the androgen receptor (AR) signaling pathway in the presence of an antagonist (AID 1259381; calls by dose curve; also: nearly all actives have a fitted effect of over 15% in size)
Chain of Androgen receptor (Homo sapiens) (P10275 whole entry, looked up): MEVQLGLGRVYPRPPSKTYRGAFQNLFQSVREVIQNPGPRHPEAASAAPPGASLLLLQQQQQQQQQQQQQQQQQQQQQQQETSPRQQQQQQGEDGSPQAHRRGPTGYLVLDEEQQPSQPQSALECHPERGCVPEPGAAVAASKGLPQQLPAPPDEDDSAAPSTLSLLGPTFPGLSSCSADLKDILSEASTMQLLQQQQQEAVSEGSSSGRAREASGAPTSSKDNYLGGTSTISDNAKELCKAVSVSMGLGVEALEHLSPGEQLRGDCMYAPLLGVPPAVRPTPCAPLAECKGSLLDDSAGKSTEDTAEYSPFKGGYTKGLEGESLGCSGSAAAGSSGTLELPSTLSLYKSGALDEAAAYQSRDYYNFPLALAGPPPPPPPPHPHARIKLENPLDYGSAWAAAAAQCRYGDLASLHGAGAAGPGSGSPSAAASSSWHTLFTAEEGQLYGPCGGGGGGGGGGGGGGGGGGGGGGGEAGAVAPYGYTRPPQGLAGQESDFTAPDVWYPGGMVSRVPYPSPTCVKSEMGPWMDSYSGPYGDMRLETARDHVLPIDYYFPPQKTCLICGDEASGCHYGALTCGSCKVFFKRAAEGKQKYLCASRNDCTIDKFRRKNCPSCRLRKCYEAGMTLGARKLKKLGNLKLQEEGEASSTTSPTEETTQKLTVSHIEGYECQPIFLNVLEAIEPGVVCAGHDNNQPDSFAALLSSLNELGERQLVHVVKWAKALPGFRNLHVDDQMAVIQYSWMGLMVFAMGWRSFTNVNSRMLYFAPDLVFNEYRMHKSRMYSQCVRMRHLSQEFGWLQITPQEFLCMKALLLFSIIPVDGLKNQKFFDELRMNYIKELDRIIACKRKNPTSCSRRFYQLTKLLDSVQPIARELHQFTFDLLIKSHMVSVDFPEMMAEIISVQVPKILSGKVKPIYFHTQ
Summary of the method: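 Luminescent ONE-Glo read, 30min at room temperature, follows 16hr compound exposure (15 concentrations) of MDA-kb2 cells at 37C, 0% CO2, with nilutamide added at 3.0uM final.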

Measured: Potency

CCCSSCCC
not listed: [19] | [20]
inactive: all other assays above

O=C(O)CCCCCC(=O)O
not listed: [12] | [13] | [20]
inactive: all other assays above

COc1cc(OC)nc(O[C@H](C(=O)O)C(OC)(c2ccccc2)c2ccccc2)n1
not listed: [15] | [16] | [17]
inactive: all other assays above

O/N=C/C=N/O
not listed: [11] | [20]
inactive: all other assays above

C=CCSSCCC
not listed: [12] | [17] | [19] | [20]
inactive: all other assays above

CN(C)CCN(C)CCO
not listed: [10] | [20]
inactive: all other assays above

COC(=O)c1cc(Cl)cc(Cl)c1
inactive: all assays above

CC(=O)O[C@@H]1CC2CCC1(C)C2(C)C (stereo not given in full)
not listed: [11] | [17]
inactive: all other assays above

Cc1cc(-c2ccccc2)nnc1NCCN1CCOCC1
not listed: [12] | [16] | [20]
inactive: all other assays above

CC1OCCC1=O (stereo not given)
not listed: [11] | [20]
inactive: all other assays above

CC(C)NCC(O)c1ccc2ccccc2c1 (stereo not given)
not listed: [11] | [20]
inactive: all other assays above

O=C1CCC(=O)N1Cl
not listed: [12] | [14] | [16] | [17] | [19] | [20]
inactive: all other assays above

CC/C=C\CCOC(=O)c1ccccc1O
not listed: [10] | [19] | [20]
inactive: all other assays above

O=C1CCCCO1
not listed: [10] | [20]
inactive: all other assays above

OCC1CCC(CO)CC1 (stereo not given)
not listed: [16]
inactive: all other assays above

CCCC(CC)c1ccccc1 (stereo not given)
not listed: [10] | [17] | [20]
inactive: all other assays above
